Screening results (PubChem)
Shown are actives, neighbours in structure and some others; about 4.1% of the full set was active somewhere.
UGM FP inh = M. tuberculosis UGM enzyme inhibitors, primary screen, biochemical, fluorescence polarization, single point; purified UGM, fluorescence polarization probe displacement; inhibition, % at 10 µM; actives 0.06% (n = 320,000); UDP-galactopyranose mutase (Mycobacterium tuberculosis (strain ATCC 25618 / H37Rv)), …; in the data active = inhibition above about 10%, passing the limit was not always enough
GDH-TPI inh = GDH-TPI coupling enzyme inhibitors, primary screen, artefact control for M. tuberculosis FBA inhibitor project, biochemical, absorbance, full deck. inhibition, % at 4.8 µM. actives 1.2% (n = 360,000). AID 588335, 2011. GDH-TPI coupled enzyme counterscreen, NADH absorbance; in the data active = inhibition above about 30%
RecA splice inh = Mtb RecA intein splicing inhibitors, primary screen, biochemical, fluorescence, HTS; cell-free RecA intein splicing; inhibition, % (test concentration not listed); actives 0.75% (n = 290,000); in the data active = inhibition above about 30%
Target sequence (P9WHJ3 whole entry, looked up, canonical isoform): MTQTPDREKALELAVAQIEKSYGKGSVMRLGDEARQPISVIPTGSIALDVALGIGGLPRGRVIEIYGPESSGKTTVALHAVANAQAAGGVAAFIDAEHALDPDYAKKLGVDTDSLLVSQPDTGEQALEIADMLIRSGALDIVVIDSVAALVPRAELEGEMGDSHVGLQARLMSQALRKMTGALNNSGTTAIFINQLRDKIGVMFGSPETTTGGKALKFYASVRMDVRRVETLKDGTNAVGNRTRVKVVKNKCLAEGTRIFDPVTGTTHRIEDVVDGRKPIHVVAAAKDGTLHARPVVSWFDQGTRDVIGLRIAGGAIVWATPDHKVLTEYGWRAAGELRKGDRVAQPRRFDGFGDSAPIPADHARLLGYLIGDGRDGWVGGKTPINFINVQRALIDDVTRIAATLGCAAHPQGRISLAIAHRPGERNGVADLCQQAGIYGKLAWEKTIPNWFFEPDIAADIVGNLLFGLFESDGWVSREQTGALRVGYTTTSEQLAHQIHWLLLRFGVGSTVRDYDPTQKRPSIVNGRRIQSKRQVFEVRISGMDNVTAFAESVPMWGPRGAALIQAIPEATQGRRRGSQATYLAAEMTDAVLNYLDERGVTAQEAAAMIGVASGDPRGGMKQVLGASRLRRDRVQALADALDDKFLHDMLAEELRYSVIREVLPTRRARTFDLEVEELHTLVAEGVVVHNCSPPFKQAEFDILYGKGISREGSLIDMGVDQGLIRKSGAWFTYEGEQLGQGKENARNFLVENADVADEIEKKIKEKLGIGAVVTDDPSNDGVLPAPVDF
Mtb FBA inh = Mtb FBA enzyme inhibitors, primary screen, biochemical, fluorescence, strain H37Rv; AID 588726, 2011; actives 2.3% (n = 360,000); purified M. tuberculosis FBA, fluorescence read-out; inhibition, % at 1 µM; in the data active = inhibition above about 27%
Rv3671c inh = Rv3671c serine protease inhibitors, primary screen, biochemical, fluorescence polarization, M. tuberculosis H37Rv; AID 2606, 2010; P9WHR9; inhibition, % at 5.96 µM; actives 0.048% (n = 320,000); in the data active = inhibition above about 38%;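 note: extracellular domain of Rv3671c used as enzyme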
BH1578 lux ind = inducers of Vibrio cholerae quorum light production without autoinducers, primary screen, BH1578 luxS cqsA deficient, single point. V. cholerae BH1578 lux reporter, luminescence, 6 h. activation, % at 18.7 µM. actives 0.16% (n = 350,000); in the data active = activation mostly above about 9.7%, no sharp cut-off
Of the large screens only hits and unclear results are named; the others gave an inactive call; ! = not active in a repeat.

CCC(=O)Nc1nnc(SCC(=O)Nc2ccc3c(c2)OCCO3)s1	none
CC(C)CCN1CCN(C2CSCCSC2)CC1CCO (configuration not stated)	none
O=C(Nc1ccccc1)c1ccc(CN2CCc3ccccc3C2)cc1	none
COc1ccc(C(=O)N[C@H](C(=O)Nc2nc3c(s2)CCCC3)C(C)C)cc1	Mtb FBA inh active
CC(=O)NC(Cc1ccc(N(CCCl)CCCl)cc1)C(=O)O (configuration not stated)	none
CCOC(=O)/C=C1/SCC(=O)N1CC(=O)Nc1ccccc1OC(F)F	none (no result: UGM FP inh, RecA splice inh, Rv3671c inh)
C#CCOCCOCCOCCNc1nc(N2CCN(C(=O)[C@H](C(C)C)n3cc(CCO)nn3)CC2)nc(N2CCN(C(=O)[C@H](C)n3cc(CCCN=C(N)N)nn3)CC2)n1	none (no result: UGM FP inh, RecA splice inh, Rv3671c inh)
COc1cnc(-c2ccccn2)nc1NC(C)C	Mtb FBA inh 46
O=C(O)c1ccccc1-c1nc(-c2ccccc2)c(-c2ccccc2)[nH]1	none
CCNC(=O)C1(C)CCCN(Cc2ccc(Oc3ccccc3)cc2)C1 (configuration not stated)	none (no result: UGM FP inh, RecA splice inh, Rv3671c inh)
O=C(CCl)NCc1c(Cl)cccc1-n1cccc1	RecA splice inh 46
Cc1c(OCC(=O)NCc2cccnc2)ccc2c3c(c(=O)oc12)CCC3	none
CC1CC(C)CN(C(=O)COC(=O)c2ccc[nH]c2=O)C1 (configuration not stated)	BH1578 lux ind 25
CC(C)=CCN1CCN(Cc2cccc3nccnc23)CC1CCO (configuration not stated)	GDH-TPI inh 31
Cc1cc(C)nc(N2N=C(c3ccccc3)CC2=O)n1	none (no result: RecA splice inh)
O=C(CSc1nc2ccccc2c(=O)[nH]1)Nc1ccc(C(=O)O)cc1	none
CCOC(=O)C1=C[C@@H](C(C)(C)C)N(S(=O)(=O)c2ccc(C)cc2)[C@H]1c1ccc(F)cc1	none (no result: UGM FP inh, GDH-TPI inh, RecA splice inh, Rv3671c inh, BH1578 lux ind)
Cc1cc(C)n2cc(CSCC(=O)O)nc2n1	Mtb FBA inh 123
Cc1cccc2sc(N(CCN(C)C)C(=O)/C=C/c3cccs3)nc12	none
COc1cc(C)c(/C=C/C(C)=C/C=C/C(C)=C/C(=O)O)c(C)c1C	GDH-TPI inh 61
C[C@@H]1CN([C@H](C)CO)C(=O)CCCn2nncc2CO[C@H]1CN(C)C(=O)Cc1ccccc1	none (no result: UGM FP inh, RecA splice inh, Rv3671c inh)
O=C(CN(Cc1ccc(F)cc1)C(=O)CCC(=O)Nc1nccs1)NCc1ccccc1	none
CCc1nc2ccc(C(=O)Nc3cccc(OCC(=O)N(C)C)c3)cn2c1N(CC)CCOC	none (no result: UGM FP inh, RecA splice inh, Rv3671c inh)
O=C(Nc1ccc(S(=O)(=O)N2CCCCC2)cc1)c1ccc(CN2CCc3ccccc3C2)cc1	BH1578 lux ind 17
O=C(Nc1ccc(C(=O)O)cc1)/C(=C\c1ccc2c(c1)OCO2)NC(=O)c1ccccc1Cl	GDH-TPI inh 35 (no result: UGM FP inh, RecA splice inh, Rv3671c inh)
CN1CCN(c2ccc(NC(=S)NC(=O)/C=C/c3ccco3)cc2)CC1	GDH-TPI inh 30.9
Cc1[nH]c2ccccc2c1/C=N/NC(N)=S	GDH-TPI inh 37
Cc1ccc(/C(O)=C2/C(=O)C(=O)N(Cc3cccnc3)C2c2ccccn2)cc1 (configuration not stated)	GDH-TPI inh 38 (no result: RecA splice inh)
CCN(CC)CCn1c(-c2ccc(C)cc2)nc(=S)c2c1CC(C)(C)OC2	GDH-TPI inh 32
CCc1nc(Nc2ccc3c(c2)OCO3)c2oc3ccccc3c2n1	none
CCN1C(c2ccc(F)cc2)=CS/C1=C(/C#N)c1nnc2n1-c1ccccc1SC2	none (no result: UGM FP inh, RecA splice inh, Rv3671c inh)
Cn1c(SCC(=O)c2ccc(O)cc2O)nnc1-c1ccccc1	GDH-TPI inh 34
Cc1cccn2c(=O)c3cc(S(=O)(=O)c4ccc(F)cc4)c(=N)n(Cc4ccco4)c3nc12	Mtb FBA inh 116
Cc1cc(C)c2oc(=O)cc(CN3CCOCC3)c2c1	none (no result: BH1578 lux ind)
CCCCCCCCOc1ccc(C2OC34CCCCC3C(C#N)(C#N)C2(C#N)C(=N)O4)cc1 (configuration not stated)	Mtb FBA inh 50
CCN(CC)CCOc1ccc(C=NNc2nc3c([nH]2)c(=O)n(C)c(=O)n3C)cc1	GDH-TPI inh 44 (no result: UGM FP inh, RecA splice inh, Rv3671c inh)
CCSc1nnc(C)c2ccccc12	none
Cc1c(CC(=O)O)c(=O)oc2c(C)c(OCc3ccccc3)ccc12	none (no result: Rv3671c inh)
Nc1ccc(/C=C/c2ccc3ncccc3c2)cc1	none
O=S(=O)(c1ccc(F)cc1)c1snnc1-c1ccccc1	RecA splice inh 69
COc1ccc(/C=C\C(=O)NCC(=O)N/N=C/c2ccc(O)cc2O)cc1	GDH-TPI inh 68
C=CCN1/C(=C2/SC(=S)N(C)C2=O)Sc2ccccc21	none (no result: GDH-TPI inh, Mtb FBA inh, BH1578 lux ind)
COc1cc(C(=O)NCc2nnc(SCC(=O)NCc3ccco3)o2)cc(OC)c1OC	none
CN(c1cccc(NC(=O)c2ccc(Cl)c(S(=O)(=O)N3CCOCC3)c2)c1)S(C)(=O)=O	none (no result: Rv3671c inh)
C=C(Cl)COc1ccc2c(CCC)cc(=O)oc2c1	none
CCCCOc1ccccc1C(=O)NNC(=S)NC(=O)c1ccccc1[N+](=O)[O-]	GDH-TPI inh 31
CCC(C)NC(=O)C1CCN(C(=O)COc2ccc3c4c(c(=O)oc3c2C)CCCC4)CC1 (configuration not stated)	none
CC(=O)c1ccc(OCC(=O)OCC(=O)NCc2ccco2)cc1	none (no result: RecA splice inh)
Oc1ccc(C=Nc2ccccc2-c2nc3ccccc3[nH]2)cc1	Mtb FBA inh active
COc1ccccc1C(=O)NCCNC(=O)c1ccc(C)nc1	none
COc1ccccc1CN1C(=O)C(Cc2ccccc2)ON=C1c1ncccc1C (configuration not stated)	none (no result: UGM FP inh, RecA splice inh, Rv3671c inh)
Cc1cccc(NC(=S)N2CCN(S(=O)(=O)c3ccc(F)cc3)CC2)c1	none
CCCc1cc(Nc2c(C)n(C)n(-c3ccccc3)c2=O)n2c(nc3ccccc32)c1C#N	none
COC(=O)c1cc2c(s1)=NC=NP=2(N1CCOCC1)N1CCOCC1	GDH-TPI inh 31!
CCC(=O)N1N=C(c2cccs2)CC1c1ccc(C)cc1 (configuration not stated)	none
COc1ccc2cc(C(=O)C3CCCN(C(=O)c4cncs4)C3)ccc2c1 (configuration not stated)	Mtb FBA inh 152 (no result: RecA splice inh)
N[C@@H](Cc1ccc(N(CCCl)CCCl)cc1)C(=O)O	GDH-TPI inh 33 (no result: RecA splice inh)
Cn1c(=O)c2[nH]c(NN=Cc3cccc(Br)c3)nc2n(C)c1=O	GDH-TPI inh 37 (no result: UGM FP inh, RecA splice inh, Rv3671c inh)
O=C(C1CCCCC1)N1C[C@@H](O)[C@H](n2cc(C3CC3)nn2)C[C@@H]1c1ccc(Cl)cc1	none (no result: UGM FP inh, RecA splice inh, Rv3671c inh)
C[C@]12CCC[C@H](O1)c1c(cc3c(c1O)C(=O)c1c(O)cc(O)cc1C3=O)O2	none
O=C(Nc1ccc(Cl)c(Cl)c1)N1CCC(N2CCCCC2)CC1	BH1578 lux ind active
O=C(/C=C/c1ccco1)NC(=S)Nc1ccccc1N1CCOCC1	GDH-TPI inh 45.6
